Assay results: PubChem BioAssay (Tox21)
Records with an inconclusive call do not appear. Active and inactive are the calls of the source. Unless noted, calls follow the shape of the dose curve; as a rule, active = well fitted curve in the direction sought with a large enough effect in the repeat runs; inconclusive = weak or mixed curves; inactive = no such curve, though single readings can be large; an effect the other way counts as inactive or inconclusive.

How the values were obtained:
[1] = qHTS assay to identify small molecule agonists of the peroxisome proliferator-activated receptor delta (PPARd) signaling pathway - cell viability counter screen (AID 743211); also: nearly all actives have a fitted effect of over 55% in size
How it was run: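 HEK293H PPARd-bla, 3000 cells/well; 5 h preincubation 37C/5% CO2; cpd in DMSO, 17 h 37C; B/G FRET substrate 2 h RT; CellTiter-Glo 30 min RT, luminescence.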

[2] = target: Peroxisome proliferator-activated receptor delta (Homo sapiens) (UniProt Q03181); experiment: qHTS assay to identify small molecule agonists of the peroxisome proliferator-activated receptor delta (PPARd) signaling pathway (AID 743212; calls by dose curve)
Peroxisome proliferator-activated receptor delta (Homo sapiens), sequence (Q03181 whole entry, looked up): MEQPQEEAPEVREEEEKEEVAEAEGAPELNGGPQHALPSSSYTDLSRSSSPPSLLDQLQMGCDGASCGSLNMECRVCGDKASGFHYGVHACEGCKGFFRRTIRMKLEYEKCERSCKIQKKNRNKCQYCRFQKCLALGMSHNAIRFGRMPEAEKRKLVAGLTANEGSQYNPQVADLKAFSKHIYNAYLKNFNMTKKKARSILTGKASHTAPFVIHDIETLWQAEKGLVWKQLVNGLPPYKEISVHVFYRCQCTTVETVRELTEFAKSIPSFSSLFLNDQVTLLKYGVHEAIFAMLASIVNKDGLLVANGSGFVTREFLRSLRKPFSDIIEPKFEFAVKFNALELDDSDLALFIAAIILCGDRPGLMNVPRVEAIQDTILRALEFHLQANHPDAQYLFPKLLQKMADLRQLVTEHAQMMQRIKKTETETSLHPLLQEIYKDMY
How it was run: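 HEK293H UAS-bla reporter cells, human PPARd system; compounds delivered in DMSO after 5 h plating, then at 37 C. Beta-lactamase FRET read, 2 h RT substrate step.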

[3] = qHTS assay to identify small molecule antagonists of the peroxisome proliferator-activated receptor delta (PPARd) signaling pathway - cell viability counter screen (AID 743213); also: nearly all actives have a fitted effect of over 50% in size
How it was run: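 CellTiter-Glo was added to PPARd-bla HEK293H wells following 17 h compound treatment in the presence of 300 nM L165041. Luminescence was recorded after 30 min at room temperature.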

[4] = qHTS assay to identify small molecule agonists of the farnesoid-X-receptor (FXR) signaling pathway - cell viability counter screen (AID 743218); also: nearly all actives have a fitted effect of over 45% in size
How it was run: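 FXR-UAS-bla HEK 293T cells exposed to compounds for 16 h at 37C. Cytotoxicity read in the same wells by CellTiter-Glo luminescence after 30 min at room temperature, following the beta-lactamase FRET read.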

[5] = qHTS assay to identify small molecule antagonists of the farnesoid-X-receptor (FXR) signaling pathway - cell viability counter screen (AID 743221; active = well fitted cell-killing curve with a large enough effect in the repeat runs, not every such curve was filed as active; also: nearly all actives have a fitted effect of over 50% in size)
How it was run: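 Luminescence from CellTiter-Glo measures cytotoxicity in GeneBLAzer FXR-UAS-bla HEK 293T cells. Cells were exposed to compounds with 50 uM chenodeoxycholic acid (final) for 16 h at 37 C, in wells also used for the reporter readout.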

[6] = target: Vitamin D3 receptor (Homo sapiens) (UniProt P11473); experiment: qHTS assay to identify small molecule agonists of the vitamin D receptor (VDR) signaling pathway (AID 743222; calls by dose curve)
Vitamin D3 receptor (Homo sapiens), sequence (P11473 whole entry, looked up): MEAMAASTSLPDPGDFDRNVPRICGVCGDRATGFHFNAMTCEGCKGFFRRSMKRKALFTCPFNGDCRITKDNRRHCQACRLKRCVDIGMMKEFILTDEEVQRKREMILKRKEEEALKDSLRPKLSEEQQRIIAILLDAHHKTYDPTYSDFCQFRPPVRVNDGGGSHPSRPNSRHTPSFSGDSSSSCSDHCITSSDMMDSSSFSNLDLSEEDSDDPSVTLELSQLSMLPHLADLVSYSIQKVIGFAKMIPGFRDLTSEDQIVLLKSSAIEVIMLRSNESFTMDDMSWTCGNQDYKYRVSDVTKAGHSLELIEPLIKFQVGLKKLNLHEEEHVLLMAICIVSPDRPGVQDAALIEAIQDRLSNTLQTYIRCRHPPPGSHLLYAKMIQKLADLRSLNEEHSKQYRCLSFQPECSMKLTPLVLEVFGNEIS
How it was run: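 VDR-bla cells plated 4 h at 37 C, then exposed to compounds for 16 h at 37 C. Beta-lactamase reporter activity measured by fluorescence after 2 h room-temperature loading with LiveBLAzer B/G FRET substrate.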

[7] = target: Vitamin D3 receptor (Homo sapiens) (UniProt P11473); experiment: qHTS assay to identify small molecule antagonists of the vitamin D receptor (VDR) signaling pathway (AID 743223; active = well fitted inhibition curve with a large enough effect in the signal ratio in the repeat runs, not every such curve was filed as active; the % refers to the signal ratio)
How it was run: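 Antagonist mode uses 1alpha,25-dihydroxyvitamin D3 at 3 nM final as stimulus. VDR-bla cells receive compounds in DMSO, incubate 16 h at 37C, then a beta-lactamase FRET substrate for 2 h at room temperature before fluorescence measurement.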

[8] = qHTS assay to identify small molecule agonists of the vitamin D receptor (VDR) signaling pathway - cell viability counter screen (AID 743224); also: series mostly up to about 63 µM; nearly all actives have a fitted effect of over 50% in size
How it was run: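 VDR-bla cells, 4 h after plating, exposed to compounds for 16 h at 37C; viability then read in the same wells as CellTiter-Glo luminescence after 30 min at room temperature, following the bla FRET read.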

[9] = qHTS assay to identify small molecule antagonists of the vitamin D receptor (VDR) signaling pathway - cell viability counter screen (AID 743225); also: nearly all actives have a fitted effect of over 50% in size
How it was run: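 Read-out: CellTiter-Glo luminescence measured 30 min after reagent addition at room temperature. Cells were VDR-bla HEK 293T exposed 16 h at 37C, 5% CO2, to compound with 3 nM final calcitriol agonist.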

[10] = qHTS assay to identify small molecule agonists of the NFkB signaling pathway (AID 1159509; active = well fitted curve in the direction sought with a large enough effect in the signal ratio in the repeat runs, not every such curve was filed as active; the % refers to the signal ratio; also: series mostly up to about 61 µM)
How it was run: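 NFkB-bla ME-180 cells with a beta-lactamase reporter under an NF-kB response element were plated overnight, treated with compounds in DMSO for 5 hr at 37 C, then loaded with FRET substrate for 1.5 hr at room temperature.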

[11] = qHTS assay to identify small molecule agonists of the NFkB signaling pathway - cell viability counter screen (AID 1159515; calls by dose curve; also: series mostly up to about 61 µM; nearly all actives have a fitted effect of over 55% in size)
How it was run: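 NFkB-bla ME-180 cells, 2,000/well, plated overnight at 37 C; compound added for 5 hr at 37 C. Viability read in the same wells as the bla reporter, by CellTiter-Glo luminescence after 30 min at room temperature.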

[12] = qHTS assay to identify small molecule agonists of the endoplasmic reticulum stress response signaling pathway (AID 1159516; active = well fitted activation curve with a large enough effect in the signal ratio in the repeat runs, not every such curve was filed as active; the % refers to the signal ratio)
How it was run: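 CellSensor ESRE-bla HeLa cells, 1,500 per well, plated overnight, then exposed to compounds for 5 hr at 37 C. Beta-lactamase reporter read with LiveBLAzer B/G FRET substrate after 2 hr at room temperature, 405 nm excitation, 460 and 530 nm emission.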

[13] = qHTS assay to identify small molecule agonists of the endoplasmic reticulum stress response signaling pathway - cell viability counter screen (AID 1159517; calls by dose curve)
How it was run: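 Cells, HeLa ESRE-bla; density, 1,500/well; dosing, 5 hr at 37 C, 5% CO2; readout, CellTiter-Glo luminescence after 30 min RT.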

[14] = target: Nuclear receptor ROR-gamma (Homo sapiens) (UniProt P51449); experiment: qHTS assay to identify small molecule antagonists of the retinoid-related orphan receptor gamma (ROR-gamma) signaling pathway (AID 1159521)
How it was run: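 CHO Tet-on RORγ, RORE-luc reporter. Cpd 2 h pre-incubation, then dox hyclate 1 uM final, 16 h, 37 C/5% CO2. ONE-Glo luminescence; decrease = antagonist.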

[15] = qHTS assay to identify small molecule agonists of the AP-1 signaling pathway - cell viability counter screen (AID 1159525; calls by dose curve; also: nearly all actives have a fitted effect of over 55% in size)
How it was run: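 Luminescent ATP readout (Cell Titer Glo, 30 min RT), normalised to DMSO and tetra n-octyl ammonium bromide controls. Cells were ME-180 AP-1-bla in 0.5% dialyzed FBS Opti-MEM, with a 5 h, 37 °C compound exposure.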

[16] = qHTS assay to identify small molecule agonists of the AP-1 signaling pathway (AID 1159526; calls by dose curve)
[17] = target: Peroxisome proliferator-activated receptor delta (Homo sapiens) (UniProt Q03181); experiment: qHTS assay to identify small molecule antagonists of the peroxisome proliferator-activated receptor delta (PPARd) signaling pathway (AID 743215; active = well fitted inhibition curve with a large enough effect in the signal ratio in the repeat runs, not every such curve was filed as active; the % refers to the signal ratio;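 also: cells stimulated with agonist L165041 at 300 nM final during compound exposure; series mostly up to about 62 µM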)
How it was run: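 PPARd-bla HEK293H cells (UAS-bla reporter) preincubated 5 h, then given compound plus 300 nM final L165041 agonist for 17 h at 37 C. Beta-lactamase activity read by LiveBLAzer B/G FRET substrate fluorescence after 2 h at room temperature.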

[18] = target: Bile acid receptor (Homo sapiens) (UniProt Q96RI1); experiment: qHTS assay to identify small molecule antagonists of the farnesoid-X-receptor (FXR) signaling pathway (AID 743217; active = well fitted inhibition curve with a large enough effect in the signal ratio in the repeat runs, not every such curve was filed as active; the % refers to the signal ratio)
Bile acid receptor (Homo sapiens), sequence (Q96RI1 whole entry, looked up): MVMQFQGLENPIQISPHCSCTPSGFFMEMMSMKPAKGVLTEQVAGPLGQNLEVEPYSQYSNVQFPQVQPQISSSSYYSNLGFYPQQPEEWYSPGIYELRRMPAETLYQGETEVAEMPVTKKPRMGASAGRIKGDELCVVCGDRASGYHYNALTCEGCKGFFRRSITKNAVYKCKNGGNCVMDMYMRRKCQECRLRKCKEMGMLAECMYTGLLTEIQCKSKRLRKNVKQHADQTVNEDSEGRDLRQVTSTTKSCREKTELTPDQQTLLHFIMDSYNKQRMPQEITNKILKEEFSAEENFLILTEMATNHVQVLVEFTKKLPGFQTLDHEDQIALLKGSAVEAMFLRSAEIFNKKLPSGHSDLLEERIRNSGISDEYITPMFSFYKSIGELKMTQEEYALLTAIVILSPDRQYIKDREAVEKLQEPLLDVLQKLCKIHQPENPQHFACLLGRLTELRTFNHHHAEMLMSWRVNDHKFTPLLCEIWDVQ
How it was run: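 FXR-UAS-bla HEK 293T cells (beta-lactamase reporter) given compound plus chenodeoxycholic acid (50 uM final), 16 h at 37C. LiveBLAzer B/G FRET substrate added for 2 h at room temperature; fluorescence read.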

[19] = target: Bile acid receptor (Homo sapiens) (UniProt Q96RI1); experiment: qHTS assay to identify small molecule agonists of the farnesoid-X-receptor (FXR) signaling pathway (AID 743220; active = well fitted activation curve with a large enough effect in the signal ratio in the repeat runs, not every such curve was filed as active; the % refers to the signal ratio)
How it was run: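 Beta-lactamase reporter under UAS control in GeneBLAzer FXR HEK 293T cells (5000/well) measured with LiveBLAzer FRET substrate after 2 h at room temperature. Compound exposure lasted 16 h at 37C.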

[20] = qHTS assay to identify small molecule antagonists of the retinoid-related orphan receptor gamma (ROR-gamma) signaling pathway - cell viability counter screen (AID 1159520); also: nearly all actives have a fitted effect of over 50% in size
How it was run: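 Cytotoxicity was read from cellular ATP (CellTiter-Glo luminescence) after 16 hr at 37 C with 1 uM doxycycline induction. The inducer was added 2 hr after compound transfer to Tet-on ROR gamma CHO cells.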

Measured: Potency

CO[Si](CCCCl)(OC)OC
not listed: [17] | [18] | [19] | [20]
inactive: all other assays above

Nc1nc(=O)n([C@@H]2O[C@H](CO)[C@@H](O)[C@@H]2F)cc1I
not listed: [6] | [18] | [19] | [20]
inactive: all other assays above

Cc1ccccc1C
not listed: [7] | [18] | [19] | [20]
inactive: all other assays above

CCCCCCCCCCCCC
not listed: [1] | [3] | [4] | [6] | [7] | [14] | [17] | [20]
inactive: all other assays above

C[C@H](CCC(=O)O)[C@H]1CC[C@H]2[C@@H]3[C@H](O)C[C@@H]4C[C@H](O)CC[C@]4(C)[C@H]3C[C@H](O)[C@]12C
not listed: [2] | [6] | [7] | [14] | [17]
inactive: all other assays above

CCOC(=O)C(C)(C)C
not listed: [1] | [17] | [20]
inactive: all other assays above

Cc1ccccc1OCC1CO1 (configuration not stated)
not listed: [7] | [15] | [20]
inactive: all other assays above

COc1ccc(OC)c(NC(=O)CC(C)=O)c1
not listed: [17] | [18] | [19] | [20]
inactive: all other assays above

CCCCCC1Nc2cc(C(F)(F)F)c(S(N)(=O)=O)cc2S(=O)(=O)N1 (configuration not stated)
not listed: [1] | [6] | [18] | [19] | [20]
inactive: all other assays above

Nc1cc(Cl)cc(S(=O)(=O)O)c1O
not listed: [2] | [6] | [9] | [14] | [17] | [18] | [19]
inactive: all other assays above

c1ccc(CNc2ncnc3nc[nH]c23)cc1
not listed: [1] | [2] | [17] | [20]
inactive: all other assays above

Cc1ncc([N+](=O)[O-])n1CC(O)CCl (configuration not stated)
not listed: [2] | [5] | [17] | [20]
inactive: all other assays above

COC(=O)CCC(=O)O
not listed: [2] | [5] | [14] | [17] | [18] | [19] | [20]
inactive: all other assays above

O=C(O)C(=O)Nc1cccc(-c2nn[nH]n2)c1
not listed: [6] | [17] | [20]
inactive: all other assays above

CC(=O)OC(C)c1ccccc1 (configuration not stated)
not listed: [2] | [3] | [7] | [17] | [18] | [19] | [20]
inactive: all other assays above

CCCCC(CC)COC(=O)c1ccccc1 (configuration not stated)
not listed: [6] | [18] | [19] | [20]
inactive: all other assays above

C=C(C)C(=O)OCCCCCCOC(=O)C(=C)C
not listed: [2] | [6] | [14] | [17] | [18] | [19]
inactive: all other assays above

Cc1ccc2c(c1)c1c3n2CCNC3CCC1 (configuration not stated)
not listed: [2] | [3] | [5] | [6] | [14] | [17]
inactive: all other assays above
